Structures are written as SMILES. Records with an inconclusive call do not appear. The source made the active and inactive calls. Rule for the calls: active = hit-call score of the fitted dose curve at least 0.9, where 1 is the maximum; inconclusive = response in the unintended direction; inactive = score below 0.9.

Read-out in this test: HMG-CoA synthase (HMGCS2), HMGCS2 (gene 3158)
The experiment in a line: CLD_HMGCS2_24hr: CellzDirect (CLD) Gene Expression Assay for HMG-CoA synthase (HMGCS2) at 24 hours (AID 2283691). On the procedure:
CLD_24hr is a cell-based, multiplexed-readout assay that uses hepatocyte, a human liver primary cell, with measurements taken at 24 hours after chemical dosing in a 96-well plate.CLD_HMGCS2_24hr is one of 16 assay component(s) measured or calculated from the CLD_24hr assay. It is designed to make measurements of mRNA induction, a form of inducible reporter, as detected with chemiluminescence signals by Quantitative Nuclease Protection Assay (qNPA) technology.Data from the assay component CLD_HMGCS2_24hr was analyzed at the endpoint, CLD_HMGCS2_24hr, in the positive analysis fitting direction relative to DMSO as the negative control and baseline of activity. Using a type of inducible reporter, gain-of-signal activity can be used to understand changes in the reporter gene as they relate to the gene HMGCS2. Furthermore, this assay endpoint can be referred to as a primary readout. To generalize the intended target to other relatable targets, this assay endpoint is annotated to the lyase intended target family, where subfamily is HMG-CoA synthase.
Human hepatocyte cultures were treated daily for two consecutive days with fresh dosing solutions containing appropriate concentrations of the 320 ToxCast chemicals (chemical identities were blinded to CellzDirect and other ToxCast collaborators), vehicle control (0.2% DMSO), and positive control inducers as summarized in Table 1. Due to the large number of treatment groups and chemicals examined, the ToxCast chemicals were divided into two groups (spanning two independent cultures of hepatocytes from separate donor preparations (Hu778: ToxCast plates 1 and 2; Hu776: ToxCast plates 3 and 4). Each preparation of human hepatocyte cultures was treated with respective vehicle control, medium only control, set of six positive controls/reference chemicals for the five hepatic receptor pathways, and a subset of eight of the ToxCast chemicals (indoxacarb, pyrithiobac-sodium, norflurazon, cyhalofop-butyl, methomyl, thiram, acetochlor, and propiconazole). These replicate data, coupled with internal replicates designed within the blinded ToxCast chemical library, provided additional data to evaluate interindividual differences between hepatocyte preparations and their potential impact on chemical profiles.Cell morphology and integrity were evaluated using phase-contrast microscopy as an indicator of hepatocyte cell health (Tyson & Green, 1987). Cultures for each treatment group (i.e., media, vehicle [0.2% DMSO], positive control inducers [multiple concentrations], and the ToxCast chemicals [multiple concentrations]) were observed and cell morphology was assessed relative to vehicle control cultures at each harvest time point (0, 6, 24, or 48 h). […] Images were evaluated at the conclusion of the study to assess changes in cell integrity and account for the effects of chemical exposure on uncharacteristic changes in concentration-dependent gene expression profiles. The results from these determinations of apparent cytotoxicity were annotated (yes/no) alongside the corresponding qNPA data for reference.At the conclusion of each treatment period, hepatocyte cultures (96-well) were washed with 1 volume of HBSS, lysed by addition of 25 ul ArrayPlate lysis buffer (HTG, Tucson, AZ), and 70 ul/well of Denaturation Oil, denatured by incubation at 95C for 10 min, and frozen at approximately -70C until analysis by nuclease protection assay (qNPA) (Roberts et al., 2007). For qNPA analysis, cell lysates were thawed at 50C for approximately 30 min, qNPA probes were added, and samples were incubated at 95C for 10 min to begin the detection process by denaturing the target RNA, dissociating the duplexes and secondary structure hybridization. At the conclusion of the hybridization period, S1 nuclease reagent was added to each sample to digest all nonprotected nucleotides at 50C for 60-90 min. […]
Consider `COP(=O)(OC)O/C(C)=C/C(=O)N(C)C`, for which the call was inactive.
On to `CSC(=O)c1c(C(F)F)nc(C(F)(F)F)c(C(=O)SC)c1CC(C)C`, for which the call was inactive.
With `CCNC(=O)NC(=O)C(C#N)=NOC`, the outcome was inactive.
On the same count and under the same terms, the value for `CN=C=S` was “inactive”.
On to `COC(=O)NS(=O)(=O)c1ccc(N)cc1`, for which the molecule was called inactive.
On the same count and under the same terms, for `CS(=O)(=O)c1ccc(C(=O)C2C(=O)CCCC2=O)c([N+](=O)[O-])c1` the value was “inactive”; for `Nc1c(Cl)c(Cl)nc(C(=O)O)c1Cl`, “inactive”; for `CC(C)N1C(=O)c2ccccc2NS1(=O)=O`, “inactive”.
For the molecule `CCOc1nc(F)cc2nc(S(=O)(=O)Nc3c(Cl)cccc3Cl)nn12`, the molecule was called inactive.
As a reminder, the AC50 is the concentration at which the activity in the assay is half-maximal. Consider `CCOC(=O)C(C)OC(=O)c1cc(Oc2ccc(C(F)(F)F)cc2Cl)ccc1[N+](=O)[O-]` (stereo unspecified), for which the AC50 was 310 nM (active).
As to `Cc1nc(N(C)C)nc(OC(=O)N(C)C)c1C`, the molecule was called inactive.
Take `COCc1cnc(C2=NC(C)(C(C)C)C(=O)N2)c(C(=O)O)c1` (stereo unspecified): the call was inactive.
With `CCCN(CC)CC1COC2(CCC(C(C)(C)C)CC2)O1` (stereo unspecified), the half-maximal activity concentration (AC50) was 74.2 nM (active).
Take `N#CN=C1SCCN1Cc1ccc(Cl)nc1`: the molecule was called inactive.
The same measure, in the same setting: the value for `CCOP(=O)(OCC)Oc1nc(Cl)c(Cl)cc1Cl` was “inactive”; that for `CC1(C)C(C(=O)OC(C#N)c2cccc(Oc3ccccc3)c2)C1(C)C` (stereo unspecified) was “inactive”.

The values above are taken from PubChem BioAssay (EPA / NIEHS).
